Results filed as inconclusive are left out. The source made the active and inactive calls. The calls were made as follows, unless noted: active = hit-call score of the fitted dose curve at least 0.9, where 1 is the maximum; inactive = score below 0.9.
Columns and labels:
[1] = ATG_DR4_LXR_CIS: Attagene CIS-FACTORIAL HepG2 Assay for human Liver X Receptor (LXR), DR4 submotif (AID 2282929); conditions: HepG2 Attagene DR4 cis-reporter, mRNA transcription; actives raise or lower the signal
Method in brief: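 Measures endogenous transcription factor activity via a DR4-driven reporter transcript in human HepG2 cells. Compounds incubated 24 h; mRNA quantified by RT-PCR and capillary electrophoresis, analysed as gain or loss of signal versus DMSO.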

[2] = ATG_AP_1_CIS: Attagene CIS-FACTORIAL HepG2 Assay for human Activator Protein 1 (AP-1) (AID 2282931); conditions: HepG2 Attagene cis-factorial AP-1 reporter mRNA; actives raise or lower the signal
Method in brief: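 Bidirectional concentration-response fitting against DMSO controls. Underlying signal: reporter mRNA from cis-promoter constructs in transiently transfected HepG2, measured after 24 h by RT-PCR and capillary electrophoresis.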

[3] = target: Hepatocyte nuclear factor 3-beta (Homo sapiens) (UniProt Q9Y261); assay: ATG_FoxA2_CIS: Attagene CIS-FACTORIAL HepG2 Assay for human Forkhead box A2 (FOXA2) (AID 2282942); conditions: HepG2 cis-reporter transcription factor activity, 24 h; actives raise or lower the signal
Method in brief: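 In transiently transfected human HepG2 cells, promoter-driven reporter mRNA levels after 24 h chemical exposure are determined via RT-PCR with capillary electrophoresis. DMSO serves as baseline for bidirectional fitting.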

[4] = target: Hypoxia-inducible factor 1-alpha (Homo sapiens) (UniProt Q16665); assay: ATG_HIF1a_CIS: Attagene CIS-FACTORIAL HepG2 Assay for human Hypoxia Inducible Factor 1 (HIF1A) (AID 2282951); conditions: HepG2 Attagene cis-factorial HIF1a reporter transcription; actives raise or lower the signal
Method in brief: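 In this multiplexed cell assay, HepG2 cells bearing transfected cis reporters are dosed for 24 h and reporter mRNA is read by RT-PCR plus capillary electrophoresis; signal increases and decreases are both scored against DMSO.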

[5] = ATG_RORE_CIS: Attagene CIS-FACTORIAL HepG2 Assay for human RAR-related Orphan Receptor Element (RORE) (AID 2282959); conditions: HepG2 Attagene cis-factorial RORE reporter, mRNA; actives raise or lower the signal
Method in brief: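 Fluorescence intensity of reporter-specific cDNA fragments, separated by capillary electrophoresis, gives the signal. Source: HepG2 liver cells transiently transfected with cis-element reporters and exposed 24 h; DMSO-normalized bidirectional fit.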

[6] = target: Signal transducer and activator of transcription 3 (Homo sapiens) (UniProt P40763); assay: ATG_STAT3_CIS: Attagene CIS-FACTORIAL HepG2 Assay for human Signal Transducer and Activator of Transcription 3 (STAT3) (AID 2282963); conditions: HepG2, Attagene cis-factorial STAT3 reporter transcription; actives raise or lower the signal
Method in brief: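 HepG2, MRTU-transfected, 24 h dosing. RNA → RT → PCR → FAM label → HpaI → CE. Bidirectional fit vs DMSO.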

[7] = ATG_TCF_b_cat_CIS: Attagene CIS-FACTORIAL HepG2 Assay for human T-Cell-Factor with beta-catenin (TCF/b-cat) (AID 2282965); conditions: HepG2 TCF/beta-catenin cis-reporter transcription, actives raise or lower the signal
Method in brief: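 In this cis-format system, transfected HepG2 cells report endogenous transcription factor activity. Readout after 24 h exposure is reporter transcript abundance from RT-PCR and capillary electrophoresis, analysed for gain or loss of signal versus DMSO.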

[8] = ATG_TAL_CIS: Attagene CIS-FACTORIAL HepG2 Assay for human TAL Basal Promoter (AID 2282966); conditions: HepG2 Attagene cis-factorial TAL promoter reporter; actives raise or lower the signal;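 also: background control endpoint measuring basal TAL promoter reporter mRNA not a specific factor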
Method in brief: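 After 24 hours of chemical exposure, transfected HepG2 cells yielded RNA that was converted to 6-FAM-labelled, HpaI-digested reporter fragments for capillary electrophoresis. Values derive from bidirectional fitting against DMSO controls.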

[9] = ATG_TGFb_CIS: Attagene CIS-FACTORIAL HepG2 Assay for human Transforming Growth Factor (TGF) (AID 2282967); conditions: HepG2 Attagene CIS TGFb reporter, mRNA transcription; actives raise or lower the signal
Method in brief: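 Endogenous TGFB1-linked transcription factor activity read as reporter mRNA via RT-PCR and capillary electrophoresis, 24 h after dosing transiently transfected HepG2 cells. Gain or loss of signal fitted relative to DMSO.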

[10] = ATG_VDRE_CIS: Attagene CIS-FACTORIAL HepG2 Assay for human Vitamin D Receptor Element (VDRE) (AID 2282968); conditions: HepG2 VDRE cis-reporter transcription, actives raise or lower the signal
Method in brief: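 Steps: transfect HepG2 with multiple reporter transcription units; dose chemicals 24 h; isolate RNA; RT-PCR; label with 6-FAM primer extension; HpaI digest; capillary electrophoresis. Curves fitted both directions against DMSO.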

[11] = target: X-box-binding protein 1 (Homo sapiens) (UniProt P17861); assay: ATG_Xbp1_CIS: Attagene CIS-FACTORIAL HepG2 Assay for human X-box Binding Protein 1 (XBP1) (AID 2282972); conditions: HepG2 XBP1 cis-element reporter, Attagene multiplex; actives raise or lower the signal
Method in brief: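 Human hepatoma HepG2, cis-element reporter system, 24 h treatment; mRNA quantified by RT-PCR/CE fluorescence; fit relative to DMSO.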

[12] = target: Transcriptional activator Myb (Homo sapiens) (UniProt P10242); assay: ATG_Myb_CIS: Attagene CIS-FACTORIAL HepG2 Assay for human Myeloblastosis (Myb) Proto-Oncogene Transcription Factor (AID 2282986); conditions: HepG2 Attagene CIS-FACTORIAL Myb reporter transcription; actives raise or lower the signal
Method in brief: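 Fluorescence signals from capillary electrophoresis of RT-PCR-amplified reporter cDNA give the read-out. Cells: HepG2 transfected with multiple cis-regulated reporter units. Exposure lasts 24 hours; DMSO defines baseline for gain or loss of signal.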

[13] = target: Nuclear respiratory factor 1 (Homo sapiens) (UniProt Q16656); assay: ATG_NRF1_CIS: Attagene CIS-FACTORIAL HepG2 Assay for human Nuclear Respiratory Factor 1 (NRF1) Orphan Gene (AID 2282987); conditions: HepG2 NRF1 cis-element reporter, Attagene multiplex; actives raise or lower the signal
Method in brief: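 Transcriptional reporter readout, one component of a 52-endpoint multiplexed HepG2 panel. Exposure 24 h; mRNA detected via RT-PCR and fluorescent capillary electrophoresis; fitting in both directions against DMSO.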

[14] = target: Myc proto-oncogene protein (Homo sapiens) (UniProt P01106); assay: ATG_Myc_CIS: Attagene CIS-FACTORIAL HepG2 Assay for human Myelocytomatosis (Myc) Proto-Oncogene Transcription Factor (AID 2282990); conditions: HepG2, Attagene cis-reporter transcription factor activity; actives raise or lower the signal
Method in brief: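 DMSO-normalised, bidirectionally fitted reporter mRNA signal. HepG2 cells transfected with cis reporter constructs, treated 24 h; transcripts detected by RT-PCR, 6-FAM primer extension and CE.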

[15] = ATG_NRF2_ARE_CIS: Attagene CIS-FACTORIAL HepG2 Assay for human Nuclear Factor Erythroid 2 Related Factor 2 (NFR2) response to Antioxidant Response Elements (ARE) (AID 2282992); conditions: HepG2 Attagene ARE/NRF2 reporter, transcription factor activity; actives raise or lower the signal;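 as to AC50: reporter mRNA level measured by RT-PCR and capillary electrophoresis fluorescence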
Method in brief: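 Fluorescence intensity of reporter-specific cDNA fragments, separated by capillary electrophoresis, reflects mRNA induction in transfected HepG2 cells at 24 h. Activity is fitted bidirectionally, DMSO serving as baseline.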

[16] = ATG_Oct_MLP_CIS: Attagene CIS-FACTORIAL HepG2 Assay for human Octamer-Binding Transcription Factor (Oct) (AID 2282993); conditions: HepG2 Attagene cis-factorial Oct reporter, mRNA; actives raise or lower the signal
Method in brief: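 Readout is reporter transcript level from RT-PCR with fluorescent primer extension and capillary electrophoresis, fitted in both directions against DMSO. Transfected HepG2 reporter units report endogenous factor activity after 24 h dosing.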

[17] = target: Cellular tumor antigen p53 (Homo sapiens) (UniProt P04637); assay: ATG_p53_CIS: Attagene CIS-FACTORIAL HepG2 Assay for human p53 Transcription Factor (AID 2282994); conditions: HepG2 p53 cis-element reporter, Attagene mRNA; actives raise or lower the signal
Method in brief: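 Transiently transfected HepG2 (multiple cis reporter transcription units); exposure 24 h; reporter RNA via RT-PCR, 6-FAM extension, 2 h HpaI digest at 37 C, CE detection; DMSO baseline.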

[18] = target: Nuclear receptor subfamily 1 group I member 2 (Homo sapiens) (UniProt O75469); assay: ATG_PXR_TRANS: Attagene TRANS-FACTORIAL HepG2 Assay for human Pregnane X Receptor (PXR) (AID 2283008; active = hit-call score of the fitted dose curve at least 0.9, where 1 is the maximum)
Method in brief: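 Transient HepG2 transfectants carrying multiplexed reporter transcription units; PXR activity read through a Gal4 chimera. 24 h exposure. RT-PCR/CE fluorescence; upward curve fit referenced to DMSO.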

[19] = ATG_XTT_Cytotoxicity: Cytotoxicity Assessment in the Attagene TRANS-FACTORIAL HepG2 Assay (AID 2283584; active = hit-call score of the fitted dose curve at least 0.9, where 1 is the maximum)
Method in brief: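 Cells: human HepG2, transiently transfected with MRTU reporter constructs. Exposure 24 h. Readout: XTT, cell number. Baseline/neg ctrl DMSO; loss-of-signal scored.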

[20] = target: Heat shock factor protein 1 (Homo sapiens) (UniProt Q00613); assay: ATG_HSE_CIS: Attagene CIS-FACTORIAL HepG2 Assay for human Heat Shock Transcription Factor 1 (HSE) (AID 2282953); conditions: HepG2 HSE cis-reporter, Attagene RNA transcription; actives raise or lower the signal
Method in brief: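 Endogenous transcription factor activity in transiently transfected HepG2, read as reporter mRNA by RT-PCR with fluorescent capillary electrophoresis after 24 h. Gain or loss of signal fitted versus DMSO baseline.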

Measured: AC50

Heat shock factor protein 1 (Homo sapiens), sequence (Q00613 whole entry, looked up): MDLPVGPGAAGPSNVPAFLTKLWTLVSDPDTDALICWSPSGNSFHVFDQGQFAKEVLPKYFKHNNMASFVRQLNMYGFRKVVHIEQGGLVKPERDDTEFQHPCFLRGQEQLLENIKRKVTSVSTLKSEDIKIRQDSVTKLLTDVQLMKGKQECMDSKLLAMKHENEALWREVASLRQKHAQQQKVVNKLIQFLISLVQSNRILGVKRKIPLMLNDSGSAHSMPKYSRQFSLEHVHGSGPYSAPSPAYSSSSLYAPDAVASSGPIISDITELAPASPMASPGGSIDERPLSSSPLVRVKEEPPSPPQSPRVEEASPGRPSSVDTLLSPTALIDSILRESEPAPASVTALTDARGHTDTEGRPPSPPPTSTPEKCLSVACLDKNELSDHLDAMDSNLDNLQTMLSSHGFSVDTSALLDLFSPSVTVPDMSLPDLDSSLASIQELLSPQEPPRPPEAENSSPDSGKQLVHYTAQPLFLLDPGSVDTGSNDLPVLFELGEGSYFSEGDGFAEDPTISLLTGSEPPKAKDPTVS
Cellular tumor antigen p53 (Homo sapiens), sequence (P04637 whole entry, looked up): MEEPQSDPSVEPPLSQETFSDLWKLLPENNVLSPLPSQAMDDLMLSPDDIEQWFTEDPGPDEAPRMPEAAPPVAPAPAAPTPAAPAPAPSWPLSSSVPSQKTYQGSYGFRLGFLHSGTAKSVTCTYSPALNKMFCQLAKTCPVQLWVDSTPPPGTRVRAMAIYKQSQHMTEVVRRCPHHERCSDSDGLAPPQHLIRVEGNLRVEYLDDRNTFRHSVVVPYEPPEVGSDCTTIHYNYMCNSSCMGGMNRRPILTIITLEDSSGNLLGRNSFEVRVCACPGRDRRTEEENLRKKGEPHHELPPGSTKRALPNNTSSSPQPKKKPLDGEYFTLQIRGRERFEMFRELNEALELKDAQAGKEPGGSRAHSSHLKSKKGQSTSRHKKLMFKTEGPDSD
X-box-binding protein 1 (Homo sapiens), sequence (P17861 whole entry, looked up): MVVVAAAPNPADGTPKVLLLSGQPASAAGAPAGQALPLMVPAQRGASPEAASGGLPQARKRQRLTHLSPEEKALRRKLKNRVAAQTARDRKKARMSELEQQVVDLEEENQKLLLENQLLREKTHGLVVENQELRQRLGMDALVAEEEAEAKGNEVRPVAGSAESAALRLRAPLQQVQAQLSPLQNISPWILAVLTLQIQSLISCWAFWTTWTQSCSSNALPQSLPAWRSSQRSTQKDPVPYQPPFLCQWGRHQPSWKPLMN
Myc proto-oncogene protein (Homo sapiens), sequence (P01106 whole entry, looked up): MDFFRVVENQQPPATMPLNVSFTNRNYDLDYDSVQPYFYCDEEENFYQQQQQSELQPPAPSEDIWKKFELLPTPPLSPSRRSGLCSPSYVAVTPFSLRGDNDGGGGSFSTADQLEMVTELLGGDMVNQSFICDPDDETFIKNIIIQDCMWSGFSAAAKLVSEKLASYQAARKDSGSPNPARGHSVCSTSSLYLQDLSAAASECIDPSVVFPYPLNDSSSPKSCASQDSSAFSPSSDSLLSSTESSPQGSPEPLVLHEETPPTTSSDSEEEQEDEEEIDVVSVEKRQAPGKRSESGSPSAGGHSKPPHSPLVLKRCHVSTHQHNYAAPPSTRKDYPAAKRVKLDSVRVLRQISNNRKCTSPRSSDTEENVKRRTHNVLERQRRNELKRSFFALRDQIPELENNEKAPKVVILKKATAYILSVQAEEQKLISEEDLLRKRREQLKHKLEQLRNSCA
Hypoxia-inducible factor 1-alpha (Homo sapiens), sequence (Q16665 whole entry, looked up): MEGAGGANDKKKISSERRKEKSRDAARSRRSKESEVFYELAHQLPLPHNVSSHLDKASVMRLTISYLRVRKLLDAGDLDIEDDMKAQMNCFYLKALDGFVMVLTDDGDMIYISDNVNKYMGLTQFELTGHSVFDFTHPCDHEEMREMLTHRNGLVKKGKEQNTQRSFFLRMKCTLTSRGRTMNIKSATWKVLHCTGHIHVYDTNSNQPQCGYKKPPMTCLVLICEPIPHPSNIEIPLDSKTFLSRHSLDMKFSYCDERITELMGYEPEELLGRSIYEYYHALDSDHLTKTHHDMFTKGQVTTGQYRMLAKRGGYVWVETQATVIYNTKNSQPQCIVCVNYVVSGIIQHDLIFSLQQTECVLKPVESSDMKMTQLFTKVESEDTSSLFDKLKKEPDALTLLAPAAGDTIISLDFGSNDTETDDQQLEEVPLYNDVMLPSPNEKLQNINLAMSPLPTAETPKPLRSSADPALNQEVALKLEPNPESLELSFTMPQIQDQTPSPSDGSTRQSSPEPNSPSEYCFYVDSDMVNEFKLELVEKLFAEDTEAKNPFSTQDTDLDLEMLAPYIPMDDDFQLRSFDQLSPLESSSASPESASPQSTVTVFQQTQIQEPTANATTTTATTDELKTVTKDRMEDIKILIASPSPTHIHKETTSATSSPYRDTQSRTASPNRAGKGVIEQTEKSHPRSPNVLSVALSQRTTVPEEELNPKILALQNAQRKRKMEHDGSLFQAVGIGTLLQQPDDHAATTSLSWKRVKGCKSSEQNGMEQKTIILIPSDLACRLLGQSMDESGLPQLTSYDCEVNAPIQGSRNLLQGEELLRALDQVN
Nuclear respiratory factor 1 (Homo sapiens), sequence (Q16656 whole entry, looked up): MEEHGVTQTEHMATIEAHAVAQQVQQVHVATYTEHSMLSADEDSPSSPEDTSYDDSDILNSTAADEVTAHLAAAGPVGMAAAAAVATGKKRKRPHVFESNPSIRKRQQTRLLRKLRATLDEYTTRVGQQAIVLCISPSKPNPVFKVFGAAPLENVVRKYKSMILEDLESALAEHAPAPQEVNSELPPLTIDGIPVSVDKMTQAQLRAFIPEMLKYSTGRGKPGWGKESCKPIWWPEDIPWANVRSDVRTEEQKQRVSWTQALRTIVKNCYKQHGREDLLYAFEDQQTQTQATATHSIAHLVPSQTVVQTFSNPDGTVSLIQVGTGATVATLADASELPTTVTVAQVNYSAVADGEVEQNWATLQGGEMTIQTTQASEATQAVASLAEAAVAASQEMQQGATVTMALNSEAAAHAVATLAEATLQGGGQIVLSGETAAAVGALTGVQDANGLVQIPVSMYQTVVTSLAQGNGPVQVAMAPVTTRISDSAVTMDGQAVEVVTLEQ
Hepatocyte nuclear factor 3-beta (Homo sapiens), sequence (Q9Y261 whole entry, looked up): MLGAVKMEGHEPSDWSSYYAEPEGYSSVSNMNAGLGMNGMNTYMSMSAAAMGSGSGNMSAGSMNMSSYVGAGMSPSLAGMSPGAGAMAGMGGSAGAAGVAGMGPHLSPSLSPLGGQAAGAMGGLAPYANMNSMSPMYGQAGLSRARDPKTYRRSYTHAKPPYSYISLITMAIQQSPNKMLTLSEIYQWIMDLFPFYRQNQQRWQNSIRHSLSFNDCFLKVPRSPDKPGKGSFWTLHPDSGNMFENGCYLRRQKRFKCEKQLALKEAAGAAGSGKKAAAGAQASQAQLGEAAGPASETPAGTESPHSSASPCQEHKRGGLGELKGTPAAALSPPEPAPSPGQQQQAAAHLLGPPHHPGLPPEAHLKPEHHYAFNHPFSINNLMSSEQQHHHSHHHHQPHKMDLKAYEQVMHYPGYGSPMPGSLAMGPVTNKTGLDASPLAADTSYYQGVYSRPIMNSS
Nuclear receptor subfamily 1 group I member 2 (Homo sapiens), sequence (O75469 whole entry, looked up, the tested form may be a part): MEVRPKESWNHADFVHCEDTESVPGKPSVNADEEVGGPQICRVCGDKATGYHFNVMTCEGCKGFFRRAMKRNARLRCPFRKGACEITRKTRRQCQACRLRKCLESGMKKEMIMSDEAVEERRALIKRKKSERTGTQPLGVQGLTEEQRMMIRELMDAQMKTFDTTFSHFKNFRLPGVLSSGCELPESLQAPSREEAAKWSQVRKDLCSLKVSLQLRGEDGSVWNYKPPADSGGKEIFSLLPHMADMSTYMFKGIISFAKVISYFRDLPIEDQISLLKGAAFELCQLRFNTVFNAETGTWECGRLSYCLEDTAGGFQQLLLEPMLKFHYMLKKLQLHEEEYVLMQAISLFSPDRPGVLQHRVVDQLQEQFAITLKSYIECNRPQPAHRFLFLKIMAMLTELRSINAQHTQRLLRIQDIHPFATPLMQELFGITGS
Signal transducer and activator of transcription 3 (Homo sapiens), sequence (P40763 whole entry, looked up): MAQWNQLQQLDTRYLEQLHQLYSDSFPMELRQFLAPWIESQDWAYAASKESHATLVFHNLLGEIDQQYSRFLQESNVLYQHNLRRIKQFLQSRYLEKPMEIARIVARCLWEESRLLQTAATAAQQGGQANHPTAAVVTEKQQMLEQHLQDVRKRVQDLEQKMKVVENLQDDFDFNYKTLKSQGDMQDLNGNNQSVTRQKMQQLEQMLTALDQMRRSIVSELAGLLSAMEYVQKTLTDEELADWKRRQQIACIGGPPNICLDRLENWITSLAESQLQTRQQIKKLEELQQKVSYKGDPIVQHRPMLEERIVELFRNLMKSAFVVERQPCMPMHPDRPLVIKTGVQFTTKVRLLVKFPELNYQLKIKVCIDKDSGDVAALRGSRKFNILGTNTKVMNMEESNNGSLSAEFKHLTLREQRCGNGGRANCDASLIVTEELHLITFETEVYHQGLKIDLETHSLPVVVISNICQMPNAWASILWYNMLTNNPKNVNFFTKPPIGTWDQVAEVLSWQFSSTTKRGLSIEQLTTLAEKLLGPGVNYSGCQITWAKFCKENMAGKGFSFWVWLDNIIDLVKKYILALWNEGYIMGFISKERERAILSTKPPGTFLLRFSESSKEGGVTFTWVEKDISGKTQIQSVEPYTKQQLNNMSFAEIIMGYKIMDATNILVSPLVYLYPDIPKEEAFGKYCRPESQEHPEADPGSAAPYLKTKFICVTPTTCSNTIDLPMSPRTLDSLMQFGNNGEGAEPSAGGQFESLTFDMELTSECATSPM

CCCCCCC(O)CCCCCCCCCCC(=O)OC (stereo not drawn)
active: [5] 21.8 µM | [9] 100 µM
inactive: [1] | [2] | [3] | [4] | [6] | [7] | [8] | [10] | [11] | [12] | [13] | [14] | [15] | [16] | [17] | [18] | [19]

OCCc1ccccn1
inactive: [1] | [2] | [3] | [4] | [20] | [5] | [6] | [7] | [8] | [9] | [10] | [11] | [12] | [13] | [14] | [15] | [17] | [19]

CCCc1c(OCCCCc2nn[nH]n2)ccc(C(C)=O)c1O
active: [5] 33.2 µM | [15] 100 µM
inactive: [1] | [2] | [3] | [20] | [6] | [7] | [8] | [9] | [10] | [11] | [12] | [13] | [14] | [16] | [17] | [18] | [19]

C=CCOCC(CC)(CO)COCC=C
inactive: [2] | [3] | [4] | [20] | [5] | [6] | [7] | [8] | [9] | [10] | [11] | [12] | [13] | [14] | [15] | [17] | [18] | [19]

COCCCN
inactive: [1] | [3] | [4] | [20] | [5] | [6] | [7] | [8] | [9] | [10] | [11] | [12] | [13] | [14] | [15] | [16] | [17] | [19]

CC(C)(Oc1ccc(Cl)cc1)C(=O)O
inactive: [2] | [3] | [20] | [5] | [6] | [7] | [8] | [9] | [10] | [11] | [12] | [13] | [14] | [15] | [17] | [18] | [19]

CCC(C)NC(N)=O (stereo not drawn)
inactive: [1] | [3] | [4] | [20] | [5] | [6] | [7] | [8] | [9] | [10] | [11] | [12] | [13] | [14] | [15] | [16] | [17] | [19]

CC/C=C\CCCCCO
inactive: [1] | [3] | [4] | [20] | [5] | [6] | [7] | [8] | [9] | [10] | [11] | [12] | [13] | [14] | [15] | [16] | [17] | [18] | [19]

COC(OC)C(C)c1ccccc1 (stereo not drawn)
inactive: [2] | [3] | [4] | [20] | [5] | [6] | [7] | [8] | [9] | [10] | [11] | [12] | [13] | [14] | [15] | [16] | [17] | [18] | [19]

Cc1cc(O)cc(C)c1Cl
inactive: [3] | [20] | [5] | [6] | [7] | [8] | [9] | [11] | [12] | [13] | [14] | [18] | [19]
active: [1] 65.4 µM | [4] 48.4 µM | [15] 22.5 µM

CCCCCC[C@@H](O)C/C=C\CCCCCCCC(=O)O
inactive: [4] | [8] | [10] | [11] | [14] | [17] | [18] | [19]
active: [1] 70.4 µM | [3] 172 µM | [20] 187 µM | [5] 100 µM | [6] 160 µM | [7] 60.1 µM | [9] 115 µM | [12] 123 µM | [13] 139 µM | [15] 100 µM

CC/C=C\CC/C=C/C(OCC)OCC
active: [20] 156 µM | [15] 26.2 µM | [17] 187 µM
inactive: [2] | [3] | [4] | [5] | [6] | [7] | [8] | [9] | [11] | [12] | [13] | [14] | [16] | [18]

CCC(=O)OCc1ccc(OC)cc1
inactive: [2] | [3] | [4] | [5] | [6] | [7] | [8] | [9] | [10] | [11] | [12] | [13] | [14] | [15] | [16] | [17] | [19]
active: [18] 31.6 µM

CCCCCCCCCCCCCC
inactive: [2] | [3] | [4] | [20] | [5] | [6] | [7] | [8] | [9] | [10] | [11] | [12] | [13] | [14] | [15] | [16] | [17] | [18] | [19]

From PubChem BioAssay (EPA / NIEHS)
